The entries come from a sample that favours hits as a whole.
RMI FANCM FP – disruptors of RMI1/RMI2 association with MM2 peptide – biochemical, fluorescence polarization, human, primary screen; RMI core complex (RMI1/RMI2) binding to FANCM MM2 peptide, human; RMI core complex with F-MM2 peptide; active compounds read low; FP signal (polarization) at 33 µM; 70,000 tested, 0.58% active; AID 1159607, 2016; in the data active = FP signal below about 40
An asterisk follows results filed as active; ! = not active in a repeat.

SMILES	RMI FANCM FP
OCCN1CCN(c2cc(-c3ccccc3)nc3c(-c4ccc(Cl)cc4)cnn23)CC1	28*
Cc1cc(-c2ccccc2)nc2oc(C(=O)c3ccc(Cl)cc3)c(N)c12	54
Cn1c(-c2ccccc2)c[nH]c1=S	60
CC(=O)Oc1ccccc1N1C(=O)C=CC1=O	59
CC(C)Oc1ccccc1Oc1ccc(N)cn1	50
O=C(CSc1nccc(-c2cccs2)n1)c1cc(-c2ccc(Cl)c(Cl)c2)no1	12*
CC(c1ccccc1)N1C(=O)/C(=C\c2cccnc2)SC1=S (stereo unspecified)	26*
C=CCc1cccc(/C=N\Nc2nc(-c3ccc4ccccc4c3)cs2)c1O	14*
FC(F)(F)c1ccncc1-c1nnc(-c2ccccc2)o1	57
CN1CCc2c(sc(NC(=O)c3ccc(Br)s3)c2C(N)=O)C1	90
Cc1cc(C(=O)Nc2ccc(Cl)cc2)c(C)n1-c1ccccc1	61
CN1C(=O)NC2(CCN(S(=O)(=O)c3cccnc3)CC2)C1=O	56
COc1ccc(NC(=O)c2cc(-c3ccccc3)nc3c2c(C)nn3C2CCS(=O)(=O)C2)cc1 (stereo unspecified)	74
Cc1ccc(-c2csc(NC(=O)c3nc4ccccc4s3)n2)o1	111
NS(=O)(=O)c1ccc(CCNC(=O)C(=O)Nc2ccccc2)cc1	57
CCN(CC)CCN(C(=O)c1ccc(S(=O)(=O)N(CC)c2ccccc2)cc1)c1nc2cc3c(cc2s1)OCCO3	40*
CCOc1ccc(N2CC(NC(=O)NCC3CCCO3)CC2=O)cc1 (stereo unspecified)	56
COc1ccc(N2C(=O)C3C4C=CC(O4)C3C2=O)cc1 (stereo unspecified)	56
COC(=O)c1ccc2nc(NC(=O)c3ccnn3C)sc2c1	66
COc1ccc(Oc2ccc([N+](=O)[O-])c3nonc23)cc1	4*
O=c1[nH]c(SCc2nc(-c3cccc(Cl)c3)no2)nc2ccsc12	72
COc1ccc(CCC(=O)Nc2cc(-c3ccco3)nn2-c2nc(C)c(C)c(=O)[nH]2)cc1	41
CC(=O)Nc1cccc(NC(=O)C(=O)NC2CCCC2)c1	56
Fc1ccc2nc(Nc3nnc(-c4ccco4)o3)sc2c1	80
CCOC(=O)N1CCN(C(=O)Cc2csc(Nc3cccc(C(F)(F)F)c3)n2)CC1	60
SMILES	RMI FANCM FP
COc1ccc(N2C(=O)c3ccc(C(=O)c4ccc5c(c4)C(=O)N(c4ccc(OC)cc4)C5=O)cc3C2=O)cc1	6*
CC(=O)OC1C([N+]2(C)CCCCC2)C[C@H]2C3CC[C@H]4C[C@H](OC(C)=O)C([N+]5(C)CCCCC5)CC4(C)[C@H]3CCC12C (stereo partly specified)	-9*
N#CCCN(Cc1cccs1)S(=O)(=O)c1ccc(-c2ccccn2)s1	50
O=C(NCCCSc1nnc(-c2ccccc2)o1)Nc1nccs1	55
O=C(O)CCN1C(=O)/C(=C\c2cccnc2)SC1=S	62
O=C1N=C(N2CCN(c3ccccc3F)CC2)S/C1=C\c1cccnc1	66
Cn1nc2c(c1NC(=O)/C=C/c1cccs1)CCC2	37*
COc1ccc(N2CCN(Cc3cc(=O)oc4c3ccc3ccccc34)CC2)cc1	59
CCOC(=O)CCc1c(C(=O)OCC)[nH]c2c1CC(=O)NC2	32*
CCOc1ccc(-c2nnc(NC(=O)c3ccc(Br)o3)o2)cc1	64
Nc1nc(N)c(Br)c(=O)[nH]1	56
Fc1ccc2nc(Nc3nnc(-c4cccs4)o3)sc2c1	84
c1csc(-c2ccnc(SCc3ccc4nonc4c3)n2)c1	68
Cc1n[nH]c(C)c1NC(=O)c1cc2cc([N+](=O)[O-])ccc2oc1=O	70
Cn1c(SCC(=O)NCc2ccc(F)cc2)nc2c(-c3ccccc3)csc2c1=O	65
OC(c1nc2ccccc2[nH]1)C(O)c1nc2ccccc2[nH]1 (stereo unspecified)	54
O=C(CSc1nc2c(c(=O)n1-c1ccc([N+](=O)[O-])cc1)SCC2)N1CCCc2ccccc21	24*
Cc1ccc(-n2c(C)nc3ccc(NC(=O)Nc4ccc(F)c(Cl)c4)cc3c2=O)cc1	72
O=C1Cc2ccccc2C1=C1Cc2ccccc2C1	51
CCc1nnc(NS(=O)(=O)c2ccc(NC(=O)c3ccc(S(=O)(=O)N(CCOC)CCOC)cc3)cc2)s1	53
O=C(O)c1cccc2c1/C(=N\Nc1ccc([N+](=O)[O-])cc1[N+](=O)[O-])c1ccccc1-2	60
CCc1cccc2sc(NC(=O)C3CC3)nc12	71
CCN1CCCc2cc(CCNC(=O)c3ccc(OC)c(OC)c3)ccc21	61
CC(C)(C)S(=O)(=O)/C(C#N)=C/N1CCN(C(c2ccccc2)c2ccccc2)CC1	62
COc1ccc(-c2cc(-c3ccc(Cl)cc3)nc3sc(C(=O)NCCc4ccccc4)c(N)c23)cc1	-12*
SMILES	RMI FANCM FP
Oc1ccc(Cl)cc1C=Nc1cccc(C(F)(F)F)c1	50
Cc1nn(-c2ccc(N3CCN(C(=O)c4ccc(Br)o4)CC3)nn2)c(C)c1C	57
Cc1ccccc1N1C(=O)c2cccc3c(C(=O)O)ccc(c23)C1=O	60
O=C(CCS(=O)(=O)c1ccc(Cl)cc1)Nc1nnc(-c2ccncc2)o1	66
Cc1ccc(/C=c2\sc3nc(=O)c(C)nn3c2=O)o1	70
Cc1ccc(-c2nc(C(N)=O)c3[nH]c(=O)n(-c4ccc(C(C)(C)C)cc4)c3n2)o1	55
Cc1cc(-c2ccccc2)nc(SCC(=O)Nc2cccc(C(F)(F)F)c2)n1	59
Cc1[nH]c2ccccc2c1C(Nc1ccccn1)c1cccc([N+](=O)[O-])c1 (stereo unspecified)	25*!
COCCN1CCCc2ccc(NS(=O)(=O)c3ccc(F)cc3F)cc21	18*
COc1cc(C)c(C)cc1S(=O)(=O)NCC(c1ccc(N(C)C)cc1)N1CCc2ccccc21 (stereo unspecified)	19*
CCOC(=O)Cn1cnc2c(oc3nc(-c4ccccc4)cc(-c4ccccc4)c32)c1=O	71
CCOC(=O)CN1C(c2ccccc2F)Nc2ccc(Br)cc2C1c1ccccc1 (stereo unspecified)	27*
COc1ccccc1-n1ncc2c(C)nnc(SCC(=O)NCc3ccco3)c21	63
Cc1ccc(-n2nnnc2/C=C/N2CCOCC2)cc1	48
CCN1C(=O)/C(=C/c2c(C)c(C#N)c(=O)n(C)c2N2CCN(c3ccc(F)cc3)CC2)SC1=S	15*
O=C(/C=C/c1ccco1)c1c(-c2ccccc2)c2cc(Br)ccc2[nH]c1=O	54
CC(=O)N1CC(C)=C(C#N)C1O (stereo unspecified)	-1*
CCOc1cccc2cc(-c3csc(NC(=O)c4ccc(C(C)=O)cc4)n3)oc12	53
Cc1nc(-n2nc(-c3cccs3)cc2NC(=O)c2cc3ccccc3o2)[nH]c(=O)c1C	64
O=c1c2scc(-c3ccccc3)c2ncn1Cc1cccc(Cl)c1	63
Cc1cc(C)c2nc(N(CCn3cccn3)C(=O)c3cccs3)sc2c1	61
COc1ccc(N2CCN(C(=O)C34CCC(C)(C(=O)C3)C4(C)C)CC2)cc1 (stereo unspecified)	63
Cn1c(=O)cc2c3c(c(Br)ccc31)C(=O)c1ccccc1-2	60
Cc1cccc(C)c1NC(=O)Cn1c(=O)n(CC2CCC(C(=O)NC3CCCC3)CC2)c(=O)c2ccccc21 (stereo unspecified)	66
